# Reference: article PMC11006913
# Substitutions are numbered along the chain they refer to.
# Legend:
# Assay in all cases: PBM; 200 nM protein, PBS
# Settings in all cases: dsDNA, one strand shown
# VENTX [1] = target: T1, VENTX (Homo sapiens, UniProt O95231 78-163, R121Q)
# T1 sequence: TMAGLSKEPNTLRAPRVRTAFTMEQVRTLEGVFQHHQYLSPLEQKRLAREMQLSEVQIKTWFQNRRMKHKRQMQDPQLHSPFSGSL
# HOXB9 [2] = target: HOXB9 (Homo sapiens, UniProt P17482 171-250, T197M)
# HOXA4 [3] = target: HOXA4 (Homo sapiens, UniProt Q00056 201-287, W262R)
# Sequence of HOXA4 (Homo sapiens, UniProt Q00056 201-287, W262R) (Q00056 201-287 W262R): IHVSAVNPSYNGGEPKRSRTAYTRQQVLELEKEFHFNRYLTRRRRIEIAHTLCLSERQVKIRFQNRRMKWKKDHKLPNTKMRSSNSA
# HOXC9 [4] = target: HOXC9 (Homo sapiens, UniProt P31274 178-260, K195R)
# Sequence of HOXC9 (Homo sapiens, UniProt P31274 178-260, K195R) (P31274 178-260 K195R): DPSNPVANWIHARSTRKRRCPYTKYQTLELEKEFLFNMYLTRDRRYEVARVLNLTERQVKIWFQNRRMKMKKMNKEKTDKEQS
# VENTX [5] = target: T2, VENTX (Homo sapiens, UniProt O95231 78-163)
# T2 sequence: T1 sequence with Q44R
# HOXA7 [6] = target: HOXA7 (Homo sapiens, UniProt P31268 116-202)
# Sequence of HOXA7 (Homo sapiens, UniProt P31268 116-202) (P31268 116-202): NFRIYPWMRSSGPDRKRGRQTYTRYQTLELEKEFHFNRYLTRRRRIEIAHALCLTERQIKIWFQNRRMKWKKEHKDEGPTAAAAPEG
# VENTX [7] = target: T3, VENTX (Homo sapiens, UniProt O95231 78-163, Y115F)
# T3 sequence: T1 sequence with Y38F, Q44R
# HOXB6 [8] = target: HOXB6 (Homo sapiens, UniProt P17509 132-218, K202E)
# Sequence of HOXB6 (Homo sapiens, UniProt P17509 132-218, K202E) (P17509 132-218 K202E): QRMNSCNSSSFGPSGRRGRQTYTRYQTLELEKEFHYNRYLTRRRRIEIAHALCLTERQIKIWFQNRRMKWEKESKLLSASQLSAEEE
# HOXA2 [9] = target: HOXA2 (Homo sapiens, UniProt O43364 129-215, R185T)
# Sequence of HOXA2 (Homo sapiens, UniProt O43364 129-215, R185T) (O43364 129-215 R185T): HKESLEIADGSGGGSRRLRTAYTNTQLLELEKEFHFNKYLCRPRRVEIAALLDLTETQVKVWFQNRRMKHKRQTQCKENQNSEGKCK
# HOXA4 [10] = target: HOXA4 (Homo sapiens, UniProt Q00056 201-287, R217L)
# Sequence of HOXA4 (Homo sapiens, UniProt Q00056 201-287, R217L) (Q00056 201-287 R217L): as the sequence (Q00056 201-287 W262R) above, with R17L, R62W counted along it
# HOXB9 [11] = target: HOXB9 (Homo sapiens, UniProt P17482 171-250)
# Sequence of HOXB9 (Homo sapiens, UniProt P17482 171-250) (P17482 171-250): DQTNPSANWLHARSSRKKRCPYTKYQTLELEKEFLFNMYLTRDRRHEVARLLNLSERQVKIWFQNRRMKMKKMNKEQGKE
# HOXC9 [12] = target: HOXC9 (Homo sapiens, UniProt P31274 178-260)
# Sequence of HOXC9 (Homo sapiens, UniProt P31274 178-260) (P31274 178-260): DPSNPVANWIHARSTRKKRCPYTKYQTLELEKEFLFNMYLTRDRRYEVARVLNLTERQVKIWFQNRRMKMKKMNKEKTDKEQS
# HOXC9 [13] = target: HOXC9 (Homo sapiens, UniProt P31274 178-260, R193K)
# Sequence of HOXC9 (Homo sapiens, UniProt P31274 178-260, R193K) (P31274 178-260 R193K): as the sequence (P31274 178-260) above, with R16K counted along it
# HOXA2 [14] = target: HOXA2 (Homo sapiens, UniProt O43364 129-215, R185K)
# Sequence of HOXA2 (Homo sapiens, UniProt O43364 129-215, R185K) (O43364 129-215 R185K): as the sequence (O43364 129-215 R185T) above, with T57K counted along it
# HOXA4 [15] = target: HOXA4 (Homo sapiens, UniProt Q00056 201-287)
# Sequence of HOXA4 (Homo sapiens, UniProt Q00056 201-287) (Q00056 201-287): as the sequence (Q00056 201-287 W262R) above, with R62W counted along it
# HOXC10 = HOXC10 (Homo sapiens, UniProt Q9NYD6 254-340, K271E)
# Sequence of HOXC10 (Q9NYD6 254-340 K271E): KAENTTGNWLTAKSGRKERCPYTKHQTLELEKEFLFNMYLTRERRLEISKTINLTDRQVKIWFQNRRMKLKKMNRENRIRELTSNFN
# HOXB9 [16] = target: HOXB9 (Homo sapiens, UniProt P17482 171-250, R186Q)
# Sequence of HOXB9 (Homo sapiens, UniProt P17482 171-250, R186Q) (P17482 171-250 R186Q): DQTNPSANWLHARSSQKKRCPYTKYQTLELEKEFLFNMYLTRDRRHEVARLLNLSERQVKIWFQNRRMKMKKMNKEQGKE
# HOXC9 [17] = target: HOXC9 (Homo sapiens, UniProt P31274 178-260, R222W)
# Sequence of HOXC9 (Homo sapiens, UniProt P31274 178-260, R222W) (P31274 178-260 R222W): as the sequence (P31274 178-260) above, with R45W counted along it
# HOXA2 [18] = target: HOXA2 (Homo sapiens, UniProt O43364 129-215, Y150S)
# Sequence of HOXA2 (Homo sapiens, UniProt O43364 129-215, Y150S) (O43364 129-215 Y150S): as the sequence (O43364 129-215 R185T) above, with Y22S, T57R counted along it
# HOXA7 [19] = target: HOXA7 (Homo sapiens, UniProt P31268 116-202, W177C)
# Sequence of HOXA7 (Homo sapiens, UniProt P31268 116-202, W177C) (P31268 116-202 W177C): as the sequence (P31268 116-202) above, with W62C counted along it
# HOXA4 [20] = target: HOXA4 (Homo sapiens, UniProt Q00056 201-287, W262F)
# Sequence of HOXA4 (Homo sapiens, UniProt Q00056 201-287, W262F) (Q00056 201-287 W262F): as the sequence (Q00056 201-287 W262R) above, with R62F counted along it
# HOXA2 [21] = target: HOXA2 (Homo sapiens, UniProt O43364 129-215)
# Sequence of HOXA2 (Homo sapiens, UniProt O43364 129-215) (O43364 129-215): as the sequence (O43364 129-215 R185T) above, with T57R counted along it
# HOXB6 [22] = target: HOXB6 (Homo sapiens, UniProt P17509 132-218)
# Sequence of HOXB6 (Homo sapiens, UniProt P17509 132-218) (P17509 132-218): as the sequence (P17509 132-218 K202E) above, with E71K counted along it
# ALX3 [23] = target: ALX3 (Homo sapiens, UniProt O95076 139-225, N203Q)
# Sequence of ALX3 (Homo sapiens, UniProt O95076 139-225, N203Q) (O95076 139-225 N203Q): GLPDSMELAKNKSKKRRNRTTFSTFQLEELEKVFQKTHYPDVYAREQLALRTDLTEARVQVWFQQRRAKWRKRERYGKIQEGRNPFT
# ALX3 [24] = target: ALX3 (Homo sapiens, UniProt O95076 139-225)
# Sequence of ALX3 (Homo sapiens, UniProt O95076 139-225) (O95076 139-225): as the sequence (O95076 139-225 N203Q) above, with Q65N counted along it
# VAX1 [25] = target: VAX1 (Homo sapiens, UniProt Q5SQQ9 86-172)
# Sequence of VAX1 (Homo sapiens, UniProt Q5SQQ9 86-172) (Q5SQQ9 86-172): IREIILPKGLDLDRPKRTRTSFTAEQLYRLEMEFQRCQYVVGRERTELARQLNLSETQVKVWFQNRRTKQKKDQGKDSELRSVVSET
# ALX3 [26] = target: ALX3 (Homo sapiens, UniProt O95076 139-225, L168Q)
# Sequence of ALX3 (Homo sapiens, UniProt O95076 139-225, L168Q) (O95076 139-225 L168Q): as the sequence (O95076 139-225 N203Q) above, with L30Q, Q65N counted along it
# ALX3 [27] = target: ALX3 (Homo sapiens, UniProt O95076 139-225, L168V)
# Sequence of ALX3 (Homo sapiens, UniProt O95076 139-225, L168V) (O95076 139-225 L168V): as the sequence (O95076 139-225 N203Q) above, with L30V, Q65N counted along it
# VAX1 [28] = target: VAX1 (Homo sapiens, UniProt Q5SQQ9 86-172, T142I)
# Sequence of VAX1 (Homo sapiens, UniProt Q5SQQ9 86-172, T142I) (Q5SQQ9 86-172 T142I): as the sequence (Q5SQQ9 86-172) above, with T57I counted along it
# ALX3 [29] = target: ALX3 (Homo sapiens, UniProt O95076 139-225, N203S)
# Sequence of ALX3 (Homo sapiens, UniProt O95076 139-225, N203S) (O95076 139-225 N203S): as the sequence (O95076 139-225 N203Q) above, with Q65S counted along it
# VAX1 [30] = target: VAX1 (Homo sapiens, UniProt Q5SQQ9 86-172, K157R)
# Sequence of VAX1 (Homo sapiens, UniProt Q5SQQ9 86-172, K157R) (Q5SQQ9 86-172 K157R): as the sequence (Q5SQQ9 86-172) above, with K72R counted along it
# Sequence of HOXB9 (Homo sapiens, UniProt P17482 171-250, T197M) (P17482 171-250 T197M): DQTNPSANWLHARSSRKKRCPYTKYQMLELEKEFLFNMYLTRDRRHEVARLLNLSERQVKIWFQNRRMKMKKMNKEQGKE
sequence,measurement,setting,value
CGATTAAA,binding signal,VENTX [1],"10.7 upbm affinity estimate (log intensity, higher = more binding, comparable within an allelic series)"
CCATTAAC,binding signal,VENTX [1],"12.1 upbm affinity estimate (log intensity, higher = more binding, comparable within an allelic series)"
same,binding signal,HOXB9 [2],"9.99 upbm affinity estimate (log intensity, higher = more binding, comparable within an allelic series)"
same,binding signal,HOXA4 [3],"10.6 upbm affinity estimate (log intensity, higher = more binding, comparable within an allelic series)"
same,binding signal,HOXC9 [4],"12.7 upbm affinity estimate (log intensity, higher = more binding, comparable within an allelic series)"
same,binding signal,VENTX [5],"12.6 upbm affinity estimate (log intensity, higher = more binding, comparable within an allelic series)"
same,binding signal,HOXA7 [6],"11.5 upbm affinity estimate (log intensity, higher = more binding, comparable within an allelic series)"
same,binding signal,VENTX [7],"11.7 upbm affinity estimate (log intensity, higher = more binding, comparable within an allelic series)"
same,binding signal,HOXB6 [8],"10.1 upbm affinity estimate (log intensity, higher = more binding, comparable within an allelic series)"
same,binding signal,HOXA2 [9],"12.1 upbm affinity estimate (log intensity, higher = more binding, comparable within an allelic series)"
same,binding signal,HOXA4 [10],"12 upbm affinity estimate (log intensity, higher = more binding, comparable within an allelic series)"
same,binding signal,HOXB9 [11],"11.7 upbm affinity estimate (log intensity, higher = more binding, comparable within an allelic series)"
same,binding signal,HOXC9 [12],"12.7 upbm affinity estimate (log intensity, higher = more binding, comparable within an allelic series)"
same,binding signal,HOXC9 [13],"12.7 upbm affinity estimate (log intensity, higher = more binding, comparable within an allelic series)"
same,binding signal,HOXA2 [14],"13.1 upbm affinity estimate (log intensity, higher = more binding, comparable within an allelic series)"
same,binding signal,HOXA4 [15],"13.8 upbm affinity estimate (log intensity, higher = more binding, comparable within an allelic series)"
same,binding signal,HOXC10,"11.9 upbm affinity estimate (log intensity, higher = more binding, comparable within an allelic series)"
same,binding signal,HOXB9 [16],"11.6 upbm affinity estimate (log intensity, higher = more binding, comparable within an allelic series)"
same,binding signal,HOXC9 [17],"11 upbm affinity estimate (log intensity, higher = more binding, comparable within an allelic series)"
same,binding signal,HOXA2 [18],"10.7 upbm affinity estimate (log intensity, higher = more binding, comparable within an allelic series)"
same,binding signal,HOXA7 [19],"8.86 upbm affinity estimate (log intensity, higher = more binding, comparable within an allelic series)"
same,binding signal,HOXA4 [20],"11.5 upbm affinity estimate (log intensity, higher = more binding, comparable within an allelic series)"
same,binding signal,HOXA2 [21],"12 upbm affinity estimate (log intensity, higher = more binding, comparable within an allelic series)"
same,binding signal,HOXB6 [22],"12 upbm affinity estimate (log intensity, higher = more binding, comparable within an allelic series)"
CGAGCGAC,binding signal,VENTX [1],"8.03 upbm affinity estimate (log intensity, higher = more binding, comparable within an allelic series)"
same,binding signal,HOXB9 [2],"8.47 upbm affinity estimate (log intensity, higher = more binding, comparable within an allelic series)"
same,binding signal,HOXC9 [4],"9.58 upbm affinity estimate (log intensity, higher = more binding, comparable within an allelic series)"
same,binding signal,VENTX [5],"7.84 upbm affinity estimate (log intensity, higher = more binding, comparable within an allelic series)"
same,binding signal,VENTX [7],"8.14 upbm affinity estimate (log intensity, higher = more binding, comparable within an allelic series)"
same,binding signal,HOXB9 [11],"8.38 upbm affinity estimate (log intensity, higher = more binding, comparable within an allelic series)"
same,binding signal,HOXC9 [12],"9.72 upbm affinity estimate (log intensity, higher = more binding, comparable within an allelic series)"
same,binding signal,ALX3 [23],"7.8 upbm affinity estimate (log intensity, higher = more binding, comparable within an allelic series)"
same,binding signal,HOXC9 [13],"9.67 upbm affinity estimate (log intensity, higher = more binding, comparable within an allelic series)"
same,binding signal,ALX3 [24],"7.63 upbm affinity estimate (log intensity, higher = more binding, comparable within an allelic series)"
same,binding signal,VAX1 [25],"7.11 upbm affinity estimate (log intensity, higher = more binding, comparable within an allelic series)"
same,binding signal,ALX3 [26],"7.78 upbm affinity estimate (log intensity, higher = more binding, comparable within an allelic series)"
same,binding signal,HOXB9 [16],"8.41 upbm affinity estimate (log intensity, higher = more binding, comparable within an allelic series)"
same,binding signal,HOXC9 [17],"9.73 upbm affinity estimate (log intensity, higher = more binding, comparable within an allelic series)"
same,binding signal,ALX3 [27],"7.74 upbm affinity estimate (log intensity, higher = more binding, comparable within an allelic series)"
same,binding signal,VAX1 [28],"7.15 upbm affinity estimate (log intensity, higher = more binding, comparable within an allelic series)"
same,binding signal,ALX3 [29],"7.82 upbm affinity estimate (log intensity, higher = more binding, comparable within an allelic series)"
same,binding signal,VAX1 [30],"7.05 upbm affinity estimate (log intensity, higher = more binding, comparable within an allelic series)"
